Over roughly 1,100 compounds, “Renilla luciferase signal (cell health) relative to plate median” has its median near 0.97; the highest 2% begin near 1.6. What follows is part of a selection rich in the highest values, with near analogues and random picks from the rest.
Test system: HEK293T (UBE3A T485A transfected, BAR Wnt reporter)
Assay: Renilla luciferase signal (cell health) relative to plate median (fold (linear ratio)); higher = higher Renilla signal
Conditions: 24 h
Outline: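 Each value averages four biological replicates in HEK293T cells grown at 4500 cells/well in DMEM with 10% FBS at 37°C and 5% CO2. The cells were transfected with a BAR firefly luciferase Wnt reporter, TK-Renilla and an expression plasmid, then four hours later robotically treated with the chemicals at 0.01–100 uM for 24 h. Dual-Glo luciferase signals were median-centred per plate, with the firefly/Renilla ratio reported as Wnt activity and raw Renilla as cell health.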

Row | SMILES | Renilla luciferase signal (concentration: 0.01 uM) | Renilla luciferase signal (concentration: 0.1 uM) | Renilla luciferase signal (concentration: 1 uM) | Renilla luciferase signal (concentration: 10 uM) | Renilla luciferase signal (concentration: 100 uM)
1 | CNC(=O)ON=CC(C)(C)SC [Aldicarb] | 1.1 | 0.924 | 0.97 | 0.918 | 1.72
2 | CCN(CC)N=O [N-Nitrosodiethylamine] |  | 1.02 | 0.957 | 1.07 | 1.08
3 | CC(Oc1cccc(Cl)c1)C(=O)O (configuration not stated) [Cloprop] | 0.924 | 0.701 | 0.814 | 1.01 | 2.51
4 | CNC(=O)Oc1cccc2c1OC(C)(C)C2 [Carbofuran] |  | 1.05 | 1.01 | 0.953 | 0.523
5 | CCCCCCCCc1ccc(O)cc1 [4-Octylphenol] |  | 1.09 | 1.1 | 1.3 | 0.803
6 | Clc1cc(Cl)c(Cl)cc1Cl [1,2,4,5-Tetrachlorobenzene] |  | 0.579 | 0.572 | 0.454 | 0.504
7 | COP(=O)(NC(C)=O)SC (configuration not stated) [Acephate] | 0.777 | 0.825 | 0.95 | 1 | 1.52
8 | CN=C=S [Methyl isothiocyanate] | 0.842 | 0.902 | 0.962 | 1.06 | 1.71
9 | CCC(C)(CC)c1cc(NC(=O)c2c(OC)cccc2OC)on1 [Isoxaben] | 0.906 | 0.789 | 0.94 | 0.964 | 0.549
10 | Nc1nc(N)nc(NC2CC2)n1 [Cyromazine] | 1.1 | 0.889 | 0.95 | 1.05 | 1.86
11 | CCSC(=O)N(CC)C1CCCCC1 [Cycloate] | 0.797 | 0.996 | 0.924 | 1.01 | 1.15
12 | O=C(NC(=O)c1c(F)cccc1F)Nc1ccc(OC(F)(F)C(F)OC(F)(F)F)c(Cl)c1 (configuration not stated) [Novaluron] | 1.08 | 0.982 | 0.998 | 0.935 | 1.48
13 | CC1(c2ccc(Oc3ccccc3)cc2)OC(=O)N(Nc2ccccc2)C1=O (configuration not stated) [Famoxadone] | 1.07 | 1.08 | 1.07 | 0.383 | 1.15
14 | O=Cc1ccco1 [Furfural] |  | 1.24 | 1.36 | 1.2 | 1.45
15 | CCOC(=O)C(O)(c1ccc(Cl)cc1)c1ccc(Cl)cc1 [Chlorobenzilate] |  | 0.927 | 0.837 | 0.929 | 1.26
16 | CCCCCCCCCc1ccc(O)cc1 [4-Nonylphenol, branched] |  | 1 | 0.945 | 1.06 | 0.973
17 | COc1cc(OC)nc(Sc2cccc(Cl)c2C(=O)[O-])n1.[Na+] [Pyrithiobac-sodium] | 1.11 | 1.16 | 0.967 | 1.07 | 1.69
18 | CCNc1nc(Cl)nc(NC(C)C)n1 [Atrazine] | 0.72 | 0.693 | 0.877 | 0.729 | 1.18
19 | Nc1cc(Cl)cc(C(=O)O)c1Cl [Chloramben] |  | 1.02 | 1.02 | 1.18 | 1.64
20 | NS(=O)(=O)C(F)(F)C(F)(F)C(F)(F)C(F)(F)C(F)(F)C(F)(F)C(F)(F)C(F)(F)F |  | 0.448 | 0.567 | 0.447 | 0.0943
21 | Oc1ccccc1-c1ccccc1 [2-Phenylphenol] | 1.08 | 1.08 | 0.948 | 1.01 | 0.987

Row | SMILES | Renilla luciferase signal (concentration: 0.01 uM) | Renilla luciferase signal (concentration: 0.1 uM) | Renilla luciferase signal (concentration: 1 uM) | Renilla luciferase signal (concentration: 10 uM) | Renilla luciferase signal (concentration: 100 uM)
22 | C1=CCCC=CCCC=CCC1 [1,5,9-Cyclododecatriene] |  | 0.691 | 0.775 | 0.813 | 1.02
23 | CO/C=C(/C(=O)OC)c1ccccc1COc1cccc(C(F)(F)F)n1 [Picoxystrobin] |  | 0.76 | 0.879 | 0.82 | 0.465
24 | O=C(O)COc1ccc(Cl)cc1Cl [2,4-Dichlorophenoxyacetic acid] | 1.31 | 1 | 0.995 | 1.02 | 1.69
25 | CCC(=O)C(CC(C)N(C)C)(c1ccccc1)c1ccccc1.Cl (configuration not stated) [Methadone hydrochloride] |  | 1.01 | 1.01 | 1.07 | 0.142
26 | Oc1cc(Cl)ccc1Oc1ccc(Cl)cc1Cl [Triclosan] | 0.941 | 0.922 | 0.956 | 0.911 | 0.083
27 | CCC(C)C1OC2(C=CC1C)CC1CC(CC=C(C)C(OC3CC(OC)C(OC4CC(OC)C([NH2+]C)C(C)O4)C(C)O3)C(C)C=CC=C3COC4C(O)C(C)=CC(C(=O)O1)C34O)O2.O=C([O-])c1ccccc1 (configuration not stated) [Emamectin benzoate] | 1.02 | 1.08 | 0.877 | 0.0929 | 0.0231
28 | CCCCC(CC)COC(=O)c1ccc(C(=O)OCC(CC)CCCC)cc1 (configuration not stated) [Bis(2-ethylhexyl) terephthalate] |  | 0.974 | 1.13 | 1.09 | 1.28
29 | ClC(Cl)(Cl)c1ccccc1 [Benzotrichloride] |  | 0.82 | 0.9 | 0.872 | 1.04
30 | CCN(CC)c1ccccc1 [N,N-Diethylaniline] |  | 1.07 | 1.06 | 1.09 | 1.47
31 | CC1C(c2ccc(Cl)cc2)SC(=O)N1C(=O)NC1CCCCC1 (configuration not stated) [Hexythiazox] | 0.957 | 0.999 | 0.929 | 0.977 | 0.244
32 | CC(C)=CC1C(C(=O)OCc2coc(Cc3ccccc3)c2)C1(C)C (configuration not stated) [Resmethrin] | 1.12 | 1.04 | 0.974 | 1.01 | 0.166
33 | COC(=O)c1ccccc1N [Methyl 2-aminobenzoate] |  | 1.09 | 1.07 | 1.11 | 1.51
34 | O=C(O)C(F)(F)C(F)(F)C(F)(F)C(F)(F)C(F)(F)C(F)(F)C(F)(F)C(F)(F)C(F)(F)C(F)(F)F [Perfluoroundecanoic acid] |  | 0.861 | 0.837 | 0.868 | 0.248
35 | O=C(O)CCCOc1ccc(Cl)cc1Cl | 1.02 | 0.895 | 0.898 | 0.957 | 1.44
36 | CC(C)CCCCCCCOC(=O)c1ccccc1C(=O)OCCCCCCCC(C)C |  | 1.21 | 1.01 | 1.1 | 1.26
37 | COc1cc(C=O)cc2c1[C@H](COC(N)=O)[C@]1(OC(C)=O)ON2C[C@H]2[C@@H]1N2C(C)=O |  | 0.566 | 0.0435 | 0.0233 | 0.0248
38 | CC(C)C1(C)N=C(c2ncccc2C(=O)O)NC1=O (configuration not stated) [Imazapyr] | 0.822 | 0.714 | 0.895 | 0.959 | 1.42
39 | C[C@@H]1C[C@@H]([C@H](O)CC2CC(=O)NC(=O)C2)C(=O)[C@@H](C)C1 [Cycloheximide] |  | 0.674 | 0.0448 | 0.0298 | 0.0285
40 | O=[N+]([O-])c1ccc(Cl)cc1 [1-Chloro-4-nitrobenzene] |  | 0.98 | 0.976 | 0.993 | 1.1
41 | CN(C)C(=S)[S-].[Na+] [Sodium dimethyldithiocarbamate] |  | 0.974 | 1.07 | 0.874 | 1.06
42 | CCOC(=O)C(C)OC(=O)c1cc(Oc2ccc(C(F)(F)F)cc2Cl)ccc1[N+](=O)[O-] (configuration not stated) [Lactofen] | 0.928 | 0.611 | 0.876 | 0.801 | 0.32

Row | SMILES | Renilla luciferase signal (concentration: 0.01 uM) | Renilla luciferase signal (concentration: 0.1 uM) | Renilla luciferase signal (concentration: 1 uM) | Renilla luciferase signal (concentration: 10 uM) | Renilla luciferase signal (concentration: 100 uM)
43 | Clc1ccccc1Cl [1,2-Dichlorobenzene] |  | 1.14 | 0.945 | 1.05 | 1.27
44 | CNC(=O)ON=C(C)SC [Methomyl] | 0.945 | 0.951 | 1.1 | 1.04 | 1.25
45 | C[n+]1ccc(-c2cc[n+](C)cc2)cc1 [Paraquat] | 0.802 | 0.782 | 0.9 | 0.995 | 2.18
46 | O=C(N[C@H](c1ccccc1)[C@@H]1CN2CCC1CC2)c1c(Cl)ccc(C(F)(F)F)c1Cl |  | 0.771 | 0.687 | 0.344 | 0.143
47 | CCOP(=S)(OCC)OC(Cl)C(Cl)(Cl)Cl (configuration not stated) [Chlorethoxyfos] | 0.648 | 0.673 | 0.754 | 0.769 | 1.03
48 | COc1nc(NC(C)C)nc(NC(C)C)n1 [Prometon] | 0.865 | 0.628 | 0.707 | 1.02 | 1.41
49 | Clc1cccc(Cl)c1 [1,3-Dichlorobenzene] |  | 0.976 | 1.06 | 1.08 | 1.26
50 | c1cc2c3c(cccc3c1)CC2 [Acenaphthene] |  | 1.17 | 1.26 | 1.14 | 1.68
51 | CCCCSP(=O)(SCCCC)SCCCC [Tribufos] | 1.14 | 0.609 | 0.976 | 0.82 | 0.728
52 | CCc1cnc(C2=NC(C)(C(C)C)C(=O)N2)c(C(=O)O)c1 (configuration not stated) [Imazethapyr] | 1.11 | 0.962 | 0.96 | 0.991 | 1.58
53 | CC(C)[C@H](C(=O)O[C@H](C#N)c1cccc(Oc2ccccc2)c1)c1ccc(Cl)cc1 [Esfenvalerate] | 0.932 | 0.969 | 0.846 | 0.908 | 0.397
54 | O=C(O)C(F)(F)C(F)(F)C(F)(F)C(F)(F)C(F)(F)F |  | 0.973 | 0.941 | 0.896 | 0.93
55 | O=C(Nc1ccccc1)Nc1cnns1 [Thidiazuron] | 1.1 | 1.07 | 1 | 0.921 | 0.135
56 | CCCSP(=O)(OCC)Oc1ccc(Br)cc1Cl (configuration not stated) [Profenofos] | 0.9 | 0.888 | 0.969 | 1 | 0.894
57 | Cc1ccc(N=C=O)cc1N=C=O [Toluene-2,4-diisocyanate] |  | 0.891 | 0.94 | 1.08 | 0.677
58 | CCOP(=O)(SC(C)CC)N1CCSC1=O (configuration not stated) [Fosthiazate] | 1.08 | 1.07 | 1.19 | 1.21 | 1.7
59 | Cc1[nH]c(=O)n(C(C)(C)C)c(=O)c1Cl [Terbacil] | 0.884 | 0.706 | 0.903 | 0.738 | 1.53
60 | O=C(O)C(F)(F)C(F)(F)C(F)(F)C(F)(F)C(F)(F)C(F)(F)C(F)(F)F | 0.983 | 0.781 | 0.834 | 0.9 | 1.9
61 | Nc1c(Cl)cc([N+](=O)[O-])cc1Cl [Dicloran] | 0.651 | 0.765 | 0.894 | 0.77 | 0.167
62 | CCNc1nc(NC(C)C)nc(SC)n1 [Ametryn] | 0.34 | 0.318 | 0.3 | 0.543 | 1.78
63 | Cc1cc(Cl)ccc1OCC(=O)O | 1.11 | 1.19 | 1.09 | 1.12 | 1.34

— the supplement of paper PMC9254222
